The panel holds about 83,000 compounds, 20% with a hit somewhere; the sample as a whole holds those more often.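 For each line, cells grew in 96-well plates with the test compound present at a single concentration for 48 hours.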 Active and inactive are the calls of the source. Rule for the calls: active = growth percent below 10; inactive = the rest.
What follows are molecules tested on M14 melanoma (assay: NCI-60 one-dose screen, 48 h (100 = growth as untreated, 0 = no growth, -100 = all killed)). Details: 10 µM unless noted.

**Q.** `O=c1nc(-c2ccccc2)c2cc(-c3ccc(N4CCCC4)nc3)ccc2[nH]1` was tested. Which growth did it give?
**A.** 47.9% (inactive)

**Q.** For `O=[N+]([O-])c1cccc(CN(Cc2cccc([N+](=O)[O-])c2O)c2ccccc2)c1O`, which growth is on record?
**A.** 67.6% (inactive)

**Q.** Which growth does the source give for `Oc1ccccc1-c1nc2c3ccccc3c3ccccc3c2o1` here?
**A.** 103% (inactive)

**Q.** How did the growth turn out when `CN(C)CCCn1c2c(c3cc(-c4ccco4)ccc3c1=O)C(=O)c1ccccc1-2` was run?
**A.** 81.2% (inactive)

**Q.** Which growth does the source give for `COc1ccc(C2CC(c3ccc(OC)cc3O)=NN2c2ccc(S(N)(=O)=O)cc2)cc1` (configuration not stated) here?
**A.** 34.1% (inactive)

**Q.** `Cc1c(Cl)cccc1NC(=O)c1sc2nc3c(cc2c1N)CCCCCC3` was tested. Which growth did it give?
**A.** 8.66% (active)

**Q.** Which growth does the source give for `[2H]c1cc2c(c([2H])c1F)/C(=C/c1[nH]c(C)c(C(=O)NCCN(CC)CC)c1C)C(=O)N2` here?
**A.** 20.6% (inactive)

**Q.** `CC(=O)Oc1c2c(nc3c1c1ccccc1n3Cc1ccccc1)-c1ccccc1C2` was tested. Which growth did it give?
**A.** 88.3% (inactive)

**Q.** With `C=C(C)[C@@H]1CC[C@]2(C(=O)n3ccnc3)CC[C@]3(C)[C@H](CC[C@@H]4[C@@]5(C)CCCNC(C)(C)[C@@H]5CC[C@]43C)[C@@H]12` as the molecule, how does the growth read?
**A.** -78.6% (active)

**Q.** `CC(C)C[C@H](C(=O)O)N(C)C(=O)[C@@H]1CCCN1C(=O)[C@H](C)OC(=O)[C@H](CCC(N)=O)NC(=O)[C@@H]1CCC(=O)N1` was tested. Which growth did it give?
**A.** 99.9% (inactive)

**Q.** Which growth does the source give for `COC(=O)CCc1cc(O)c2c(c1)[C@@H](C(=O)OC)[C@H](c1ccc(O)c(O)c1)O2` here?
**A.** 32.5% (inactive)

**Q.** How did the growth turn out when `CCCCN(CCCC)CC(CN(CC)CC)OC(=O)Nc1ccccc1` (configuration not stated) was run?
**A.** 80.9% (inactive)

**Q.** `COC(=O)CCc1n(Cc2ccc3ccccc3c2)c2ccccc2[n+]1Cc1ccc2ccccc2c1` was tested. Which growth did it give?
**A.** -25.5% (active)

**Q.** How did the growth turn out when `COc1ccc(Nc2nc(SCC(C)C)nc(-c3ccc(F)cc3)c2C#N)cc1` was run?
**A.** 49.3% (inactive)

**Q.** `CCCS(=O)(=O)Nc1ccc(F)c(C(=O)c2c[nH]c3ncc(-c4ccc(OCCCC5CCCCN5)nc4)cc23)c1F` (configuration not stated) was tested. Which growth did it give?
**A.** -17.2% (active)

**Q.** `CC(=O)c1ccc(NC(=O)CSc2nnc(-c3cc(-c4ccc(C)cc4)nc4ccccc34)o2)cc1` was tested. Which growth did it give?
**A.** 57.9% (inactive)

**Q.** With `Oc1ccc(CNNc2ccnc3c(O)cccc23)c2cccnc12` as the molecule, how does the growth read?
**A.** 30.9% (inactive)

**Q.** How did the growth turn out when `COc1ccc(-c2cs/c(=N\N=C\c3ccc(O)cc3O)n2/N=C/c2ccc(O)cc2O)cc1` was run?
**A.** -19% (active)

**Q.** Which growth does the source give for `c1ccc(-c2n(Cc3ccc4ccccc4n3)cc[n+]2Cc2ccc3ccccc3n2)cc1` here?
**A.** 34.6% (inactive)

**Q.** Which growth does the source give for `O=C1C(Cl)=C(NCCCN(CCCNC2=C(Cl)C(=O)c3ccccc3C2=O)C2=C(Cl)C(=O)c3ccccc3C2=O)C(=O)c2ccccc21` here?
**A.** 11.7% (inactive)

**Q.** For `CCc1ccc(OCc2ccccc2C(=O)Nc2ccc3nc(C)cc(N)c3c2)cc1`, which growth is on record?
**A.** -93.6% (active)

**Q.** How did the growth turn out when `CC1CCN(CCCCCOc2ccc3oc4cc(Cl)ccc4c(=O)c3c2)CC1` was run?
**A.** -50.1% (active)

**Q.** `Nc1ccccc1NS(=O)(=O)c1ccc(Cl)cc1` was tested. Which growth did it give?
**A.** 97.1% (inactive)

**Q.** How did the growth turn out when `COc1cc(C2=NNC(c3ccc(N(C)C)cc3)C2)cc(OC)c1OC` (configuration not stated) was run?
**A.** 21.7% (inactive)

**Q.** With `COc1cc(NC(=O)Nc2cnc(Nc3ccc(N4CCOCC4)cc3)nc2Oc2ccc(C(F)(F)F)cc2)cc(OC)c1` as the molecule, how does the growth read?
**A.** 107% (inactive)

**Q.** For `C=C(C)[C@@H]1CC[C@]2(C(=O)O)CC[C@]3(C)[C@H](CC[C@@H]4[C@@]5(C)C[C@@H](CC#Cc6ccc(Cl)cc6)C(=O)C(C)(C)[C@@H]5CC[C@]43C)[C@@H]12`, which growth is on record?
**A.** 1.24% (active)

**Q.** `Cc1cc(Nc2nc(SCc3ccc(C(=O)Nc4ccc(F)cc4N)cc3)nn3cccc23)n[nH]1` was tested. Which growth did it give?
**A.** 38.9% (inactive)

**Q.** For `O=C(/C(=C/c1ccc([N+](=O)[O-])cc1)SCc1ccc(F)cc1)c1ccc(Cl)cc1`, which growth is on record?
**A.** 44.7% (inactive)

**Q.** Which growth does the source give for `C#C[C@@]1(O)[C@@H](CO)O[C@@H](n2cc(Br)c3c(N)ncnc32)[C@@H]1O` here?
**A.** 0.212% (active)

**Q.** With `CC(=O)[C@@H]1CC[C@]2(C(=O)O)CC[C@]3(C)[C@H](CC[C@@H]4[C@@]5(C)Cc6c([nH]c7ccccc67)C(C)(C)[C@@H]5CC[C@]43C)[C@@H]12` as the molecule, how does the growth read?
**A.** 78.7% (inactive)

**Q.** For `CC[C@]12C=CCN3CC[C@@]4(c5cc(NC(=O)CCC(=O)O[C@H]6CC[C@H]7[C@@H]8CC[C@H]9CC(=O)CC[C@]9(C)[C@H]8CC[C@]67C)c(OC)cc5N(C)[C@H]4[C@@](O)(C(=O)OC)[C@@H]1OC(C)=O)[C@@H]32`, which growth is on record?
**A.** 67.5% (inactive)

**Q.** `CCCCCOC(=O)c1ccccc1O` was tested. Which growth did it give?
**A.** 97.4% (inactive)

Source: PubChem BioAssay (NCI)
